Measured values from the supplement of paper PMC11732987, “Enantioselective OTUD7B fragment discovery through chemoproteomics screening and high-throughput optimisation” (Communications Chemistry, 2025).

How the values were obtained:
Experiment in all cases: log2 ratio of Biotin-Ahx-Ub-VS probe labelling (fragment/DMSO); higher = less target engagement (more negative = stronger competition), active = hit call of the paper (q ≤ 0.05, log2 ratio ≤ -1)
Details in all cases: compound concentration: 200 uM; treatment time: 3 h
[1] = target: T1, USP19 (UniProt O94966)
T1 sequence (whole entry): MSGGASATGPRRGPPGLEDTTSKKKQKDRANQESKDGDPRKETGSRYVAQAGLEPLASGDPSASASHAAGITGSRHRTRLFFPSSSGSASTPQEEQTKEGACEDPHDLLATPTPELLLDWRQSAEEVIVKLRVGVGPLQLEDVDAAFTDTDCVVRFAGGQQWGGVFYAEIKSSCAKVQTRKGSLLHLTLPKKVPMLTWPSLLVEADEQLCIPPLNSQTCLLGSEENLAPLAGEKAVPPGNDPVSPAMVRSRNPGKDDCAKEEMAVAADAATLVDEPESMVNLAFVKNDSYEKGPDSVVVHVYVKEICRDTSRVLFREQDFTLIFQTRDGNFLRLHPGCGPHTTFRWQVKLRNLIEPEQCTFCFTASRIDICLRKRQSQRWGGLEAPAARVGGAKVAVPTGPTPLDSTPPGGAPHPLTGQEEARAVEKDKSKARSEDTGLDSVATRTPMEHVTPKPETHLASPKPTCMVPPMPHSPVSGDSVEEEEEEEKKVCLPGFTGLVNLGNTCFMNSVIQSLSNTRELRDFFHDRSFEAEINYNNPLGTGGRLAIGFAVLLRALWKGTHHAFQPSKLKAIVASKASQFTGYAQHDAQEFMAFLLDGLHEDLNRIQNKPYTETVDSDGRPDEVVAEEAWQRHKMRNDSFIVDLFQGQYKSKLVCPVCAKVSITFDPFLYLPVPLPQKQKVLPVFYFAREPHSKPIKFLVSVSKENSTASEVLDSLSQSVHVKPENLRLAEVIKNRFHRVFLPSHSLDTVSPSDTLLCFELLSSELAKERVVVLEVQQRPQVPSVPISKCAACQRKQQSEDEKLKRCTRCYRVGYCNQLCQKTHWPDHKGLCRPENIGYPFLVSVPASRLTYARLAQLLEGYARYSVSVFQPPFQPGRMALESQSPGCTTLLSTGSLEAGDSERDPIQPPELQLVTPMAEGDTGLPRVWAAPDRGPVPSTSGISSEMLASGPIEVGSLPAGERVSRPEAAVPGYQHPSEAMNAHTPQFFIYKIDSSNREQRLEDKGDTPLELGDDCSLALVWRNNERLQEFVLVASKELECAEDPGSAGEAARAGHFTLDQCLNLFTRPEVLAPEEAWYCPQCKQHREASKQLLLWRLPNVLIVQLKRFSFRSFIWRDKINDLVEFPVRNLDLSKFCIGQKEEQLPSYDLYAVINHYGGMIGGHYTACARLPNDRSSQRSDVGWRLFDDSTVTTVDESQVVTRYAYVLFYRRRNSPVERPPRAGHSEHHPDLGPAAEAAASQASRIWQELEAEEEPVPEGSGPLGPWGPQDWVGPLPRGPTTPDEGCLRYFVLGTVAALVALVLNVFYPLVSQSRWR
How it was run: (§1)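 Labelling with Biotin-Ahx-Ub-VS (0.5 µM final, 1 h) followed a 3 h triplicate treatment of HEK293T lysate (495 µg per sample, Tris/CHAPS/IGEPAL buffer with protease inhibitors) with fragment at 200 µM or vehicle. Labelled DUBs were NeutrAvidin-enriched, digested with LysC and trypsin, and run by diaPASEF LC-MS/MS. The values, average log2 fragment/vehicle ratios by unpaired t-test, come from global-median-normalised Spectronaut label-free quantities. Proteins with ≥2 unique peptides were used.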

[2] = target: USP24 (UniProt Q9UPU5)
USP24, sequence (Q9UPU5 whole entry): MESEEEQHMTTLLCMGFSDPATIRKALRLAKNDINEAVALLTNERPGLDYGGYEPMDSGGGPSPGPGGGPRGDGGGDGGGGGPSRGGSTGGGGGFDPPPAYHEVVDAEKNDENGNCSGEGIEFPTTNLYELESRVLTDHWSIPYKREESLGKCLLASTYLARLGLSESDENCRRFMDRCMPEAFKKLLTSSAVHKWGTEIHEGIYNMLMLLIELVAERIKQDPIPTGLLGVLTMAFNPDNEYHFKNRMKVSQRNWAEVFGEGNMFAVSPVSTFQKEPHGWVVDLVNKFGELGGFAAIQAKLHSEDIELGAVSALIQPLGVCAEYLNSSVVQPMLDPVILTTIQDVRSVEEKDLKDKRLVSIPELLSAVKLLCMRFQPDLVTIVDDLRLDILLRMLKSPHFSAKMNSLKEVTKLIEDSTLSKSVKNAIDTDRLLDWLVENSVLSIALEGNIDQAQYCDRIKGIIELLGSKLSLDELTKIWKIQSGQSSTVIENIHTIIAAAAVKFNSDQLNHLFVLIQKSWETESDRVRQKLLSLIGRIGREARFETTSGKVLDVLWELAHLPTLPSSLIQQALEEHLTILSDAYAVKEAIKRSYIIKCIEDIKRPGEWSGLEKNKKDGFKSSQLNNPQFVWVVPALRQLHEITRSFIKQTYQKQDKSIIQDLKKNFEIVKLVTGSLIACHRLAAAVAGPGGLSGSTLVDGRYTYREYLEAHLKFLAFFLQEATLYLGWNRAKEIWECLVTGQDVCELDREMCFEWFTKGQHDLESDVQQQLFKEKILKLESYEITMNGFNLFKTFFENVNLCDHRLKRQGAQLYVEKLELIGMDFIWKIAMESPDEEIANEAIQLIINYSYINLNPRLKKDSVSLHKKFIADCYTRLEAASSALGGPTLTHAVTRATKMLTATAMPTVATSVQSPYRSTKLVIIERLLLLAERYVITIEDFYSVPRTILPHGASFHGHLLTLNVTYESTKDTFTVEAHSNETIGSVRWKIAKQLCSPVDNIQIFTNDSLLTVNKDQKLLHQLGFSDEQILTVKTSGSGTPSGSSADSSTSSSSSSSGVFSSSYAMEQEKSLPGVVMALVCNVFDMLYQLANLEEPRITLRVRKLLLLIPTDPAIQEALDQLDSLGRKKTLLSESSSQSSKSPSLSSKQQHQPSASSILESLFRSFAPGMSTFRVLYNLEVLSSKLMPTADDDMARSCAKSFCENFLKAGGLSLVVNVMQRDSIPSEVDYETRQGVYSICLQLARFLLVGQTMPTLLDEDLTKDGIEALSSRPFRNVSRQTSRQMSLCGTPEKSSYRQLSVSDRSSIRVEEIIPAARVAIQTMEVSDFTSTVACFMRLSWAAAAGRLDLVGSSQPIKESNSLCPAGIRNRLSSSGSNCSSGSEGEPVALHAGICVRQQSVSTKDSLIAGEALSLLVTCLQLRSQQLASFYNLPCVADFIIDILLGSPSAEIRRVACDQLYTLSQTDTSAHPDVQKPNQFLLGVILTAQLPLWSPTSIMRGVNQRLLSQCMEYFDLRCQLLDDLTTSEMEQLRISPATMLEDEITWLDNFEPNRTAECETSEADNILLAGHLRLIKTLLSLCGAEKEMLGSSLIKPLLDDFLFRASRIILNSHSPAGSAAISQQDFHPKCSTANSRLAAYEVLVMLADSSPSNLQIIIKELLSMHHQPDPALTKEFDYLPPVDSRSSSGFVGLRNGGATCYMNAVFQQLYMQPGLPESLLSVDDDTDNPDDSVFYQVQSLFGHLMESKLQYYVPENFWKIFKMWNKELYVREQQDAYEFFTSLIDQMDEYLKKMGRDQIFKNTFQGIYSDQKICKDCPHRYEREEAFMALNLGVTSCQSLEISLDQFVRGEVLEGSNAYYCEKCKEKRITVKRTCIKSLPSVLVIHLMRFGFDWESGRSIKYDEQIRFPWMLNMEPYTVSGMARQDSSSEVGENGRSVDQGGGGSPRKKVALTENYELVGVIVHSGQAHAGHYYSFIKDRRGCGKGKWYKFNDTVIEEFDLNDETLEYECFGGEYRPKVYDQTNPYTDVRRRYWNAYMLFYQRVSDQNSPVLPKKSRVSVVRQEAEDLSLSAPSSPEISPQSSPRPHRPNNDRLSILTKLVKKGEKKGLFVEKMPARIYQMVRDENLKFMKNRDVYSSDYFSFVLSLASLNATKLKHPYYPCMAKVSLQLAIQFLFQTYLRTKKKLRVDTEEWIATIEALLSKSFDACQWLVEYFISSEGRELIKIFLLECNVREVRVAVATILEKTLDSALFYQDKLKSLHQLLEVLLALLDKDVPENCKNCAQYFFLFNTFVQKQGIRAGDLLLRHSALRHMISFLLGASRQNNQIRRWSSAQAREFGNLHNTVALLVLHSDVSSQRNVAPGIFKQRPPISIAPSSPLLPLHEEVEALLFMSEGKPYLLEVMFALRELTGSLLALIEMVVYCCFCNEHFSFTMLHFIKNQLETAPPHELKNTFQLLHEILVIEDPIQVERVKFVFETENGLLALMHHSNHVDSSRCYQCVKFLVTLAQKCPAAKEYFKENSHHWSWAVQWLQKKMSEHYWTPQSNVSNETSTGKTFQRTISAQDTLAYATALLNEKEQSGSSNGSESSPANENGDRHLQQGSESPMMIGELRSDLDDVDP
How it was run: as §1

[3] = target: T2, USP25 (UniProt Q9UHP3)
T2 sequence (whole entry): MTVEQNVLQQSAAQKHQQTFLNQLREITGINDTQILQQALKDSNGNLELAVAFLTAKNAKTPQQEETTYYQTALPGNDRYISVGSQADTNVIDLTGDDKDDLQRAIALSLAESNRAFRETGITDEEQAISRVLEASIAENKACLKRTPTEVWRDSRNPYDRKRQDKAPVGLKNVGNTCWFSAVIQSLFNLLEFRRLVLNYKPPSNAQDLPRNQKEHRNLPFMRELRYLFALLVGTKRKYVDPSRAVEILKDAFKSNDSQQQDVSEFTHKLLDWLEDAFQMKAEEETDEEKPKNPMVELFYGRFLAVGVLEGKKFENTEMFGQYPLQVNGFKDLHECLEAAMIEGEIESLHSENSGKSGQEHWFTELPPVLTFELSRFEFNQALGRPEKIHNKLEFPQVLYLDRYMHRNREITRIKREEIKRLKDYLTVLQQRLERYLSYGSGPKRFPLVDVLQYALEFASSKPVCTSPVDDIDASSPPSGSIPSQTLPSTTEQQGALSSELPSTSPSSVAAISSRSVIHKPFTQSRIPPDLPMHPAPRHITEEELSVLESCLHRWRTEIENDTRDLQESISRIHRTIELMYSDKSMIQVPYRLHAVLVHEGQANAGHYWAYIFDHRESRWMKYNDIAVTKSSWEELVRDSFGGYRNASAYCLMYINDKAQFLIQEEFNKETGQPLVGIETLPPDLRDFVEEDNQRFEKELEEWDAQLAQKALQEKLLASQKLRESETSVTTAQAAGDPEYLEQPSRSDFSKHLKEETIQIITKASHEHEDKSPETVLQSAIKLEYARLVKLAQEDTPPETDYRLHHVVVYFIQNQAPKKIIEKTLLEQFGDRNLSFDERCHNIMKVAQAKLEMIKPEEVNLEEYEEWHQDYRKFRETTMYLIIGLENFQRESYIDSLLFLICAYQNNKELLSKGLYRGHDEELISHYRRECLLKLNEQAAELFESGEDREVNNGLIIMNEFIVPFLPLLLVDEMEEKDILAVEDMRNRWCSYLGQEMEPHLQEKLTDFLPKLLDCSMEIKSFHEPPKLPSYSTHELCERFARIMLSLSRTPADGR
How it was run: as §1

[4] = target: T3, USP28 (UniProt Q96RU2)
T3 sequence (whole entry): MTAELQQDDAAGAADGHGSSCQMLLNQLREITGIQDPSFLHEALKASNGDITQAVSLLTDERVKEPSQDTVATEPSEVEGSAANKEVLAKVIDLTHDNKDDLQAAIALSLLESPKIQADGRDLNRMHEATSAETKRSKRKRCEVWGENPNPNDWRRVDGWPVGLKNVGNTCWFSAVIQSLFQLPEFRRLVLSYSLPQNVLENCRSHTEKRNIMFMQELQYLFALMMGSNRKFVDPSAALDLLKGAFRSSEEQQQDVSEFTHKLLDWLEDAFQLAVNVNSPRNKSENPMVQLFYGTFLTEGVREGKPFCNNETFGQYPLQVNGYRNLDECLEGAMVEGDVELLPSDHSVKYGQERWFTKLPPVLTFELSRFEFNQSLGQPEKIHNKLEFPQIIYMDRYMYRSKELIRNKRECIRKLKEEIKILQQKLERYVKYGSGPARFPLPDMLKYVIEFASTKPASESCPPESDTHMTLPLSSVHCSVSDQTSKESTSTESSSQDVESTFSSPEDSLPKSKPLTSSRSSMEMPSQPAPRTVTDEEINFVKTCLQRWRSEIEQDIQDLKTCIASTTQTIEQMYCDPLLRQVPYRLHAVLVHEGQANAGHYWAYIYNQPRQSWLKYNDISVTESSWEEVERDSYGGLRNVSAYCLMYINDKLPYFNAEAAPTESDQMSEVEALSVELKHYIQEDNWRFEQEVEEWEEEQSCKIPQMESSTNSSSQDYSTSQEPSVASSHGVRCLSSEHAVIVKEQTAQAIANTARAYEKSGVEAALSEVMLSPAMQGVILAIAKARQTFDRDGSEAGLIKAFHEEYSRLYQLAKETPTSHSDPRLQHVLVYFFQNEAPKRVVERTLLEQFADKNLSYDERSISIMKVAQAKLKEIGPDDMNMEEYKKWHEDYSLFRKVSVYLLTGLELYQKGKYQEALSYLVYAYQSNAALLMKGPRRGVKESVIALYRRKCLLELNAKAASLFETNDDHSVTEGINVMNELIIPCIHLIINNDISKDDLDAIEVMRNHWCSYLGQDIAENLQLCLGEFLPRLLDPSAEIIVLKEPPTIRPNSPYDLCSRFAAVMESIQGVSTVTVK
How it was run: as §1

Measured: log2 ratio of Biotin-Ahx-Ub-VS probe labelling

CC1CCc2onc(CNC(=O)CCl)c2C1 (centres undefined)
inactive: [1] 0.0516 | [2] 0.0469 | [3] 0.00198 | [4] -0.19
